PubChem BioAssay (NCI)
About 83,000 compounds went through this panel and 20% of them were active in at least one assay; those are over-represented in the sample as a whole.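 How to read the values: 0–100, growth inhibition (40 = 60% inhibited); 0, no net growth; -100 to 0, cell death (-40 = 40% of starting cells died; -100 = all dead).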 Values without a mark were called inactive. Active and inactive are the calls of the source. The calls were made as follows: active = growth percent below 10; inactive = the rest.

test system: SR leukemia; test: NCI-60 one-dose screen, 48 h (100 = growth as untreated, 0 = no growth, -100 = all killed); conditions: 10 µM unless noted

Row | SMILES | growth
1 | NS(=O)(=O)c1ccc(Nc2nc(N/N=C/c3ccc(F)cc3)nc(Nc3ccccc3)n2)cc1 | 57.7%
2 | COc1ccc(-c2cc(-c3ccc(Cl)cc3)nc3nc(N)nn23)cc1 | 93.6%
3 | COc1ccc(Cn2cc3c(c2-c2cc(OC)c(OC)c(OC)c2)CCCc2cnoc2-3)cc1 | 13.4%
4 | CN(c1ccc(F)cc1)S(=O)(=O)c1ccc(-c2cnc(C3CC3)o2)cc1 | 20.1%
5 | COC[C@]12CC[C@@H](C)[C@H](C)[C@H]1C1=CC[C@@H]3[C@@]4(C)CCCNC(C)(C)[C@@H]4CC[C@@]3(C)[C@]1(C)CC2 | -3.33% (active)
6 | C=C(C)[C@@H]1CC[C@]2(C(=O)ON)CC[C@]3(C)[C@H](CC[C@@H]4[C@@]5(C)C/C(=C/c6ccc(Br)cc6)C(=O)C(C)(C)[C@@H]5CC[C@]43C)[C@@H]12 | 76.2%
7 | CN(c1ccc(Br)cc1)S(=O)(=O)c1ccc(-c2cnc(C3CC3)o2)cc1 | 34.4%
8 | CCCCCCNC(=O)Oc1ccc(/C(=C(\C)c2ccc(Cl)cc2)c2ccc(OCCN(C)C)cc2)cc1 | 2% (active)
9 | C=C(C)[C@@H]1CC[C@]2(COS(C)(=O)=O)CC[C@]3(C)[C@H](CC[C@@H]4[C@@]5(C)CCCNC(C)(C)[C@@H]5CC[C@]43C)[C@@H]12 | -1.07% (active)
10 | O=C(NNc1nc2cc(F)ccc2n2cncc12)c1cnccn1 | 17%
11 | CN1CCN(c2ccc3c(C(N)=O)c(NC(=O)c4ccc(C(C)(C)C)cc4)sc3c2)CC1 | 34.7%
12 | NC(=O)C(=Cc1ccc(Cl)cc1)C(N)=O | 53.3%
13 | CCN1C(=O)N(CC)C2SC(N/N=C/C=C/c3ccccc3OC)=NC21 (stereo not drawn) | 27.5%
14 | CC(=O)C1=NN(c2ccc(Cl)cc2)C(=O)CN1C | 102%
15 | CCOC(=O)c1c(NCC(=O)Nc2ccc(Br)cc2)sc2c1CCCC2 | 43.8%
16 | CN1CCN(c2ccc3c(c2)nc(NNC(=O)c2ccncn2)c2cccn23)CC1 | 14.9%
17 | CCOc1c(C#N)c(Nc2ccc(S(N)(=O)=O)cc2)c(C#N)c2nnc(C)n12 | 100%
18 | O=c1[nH]c(CNc2ccc(NCc3c(-c4ccccc4)no[n+]3[O-])cc2)nc2c1cnn2-c1ccccc1 | 45.7%
19 | C#CCOc1ccc(C(Nc2ccc(Cl)cc2)c2nnnn2C2CCCCC2)cc1 (stereo not drawn) | 81%

Row | SMILES | growth
20 | COc1cc(/C=N/Nc2ccnc3cc(Cl)ccc23)cc(OC)c1O | -23.9% (active)
21 | COc1cc(C(=O)C[n+]2ccc3ccccc3c2)cc(OC)c1OC | 102%
22 | Cc1ccc(NC(=O)c2ccc(CN3CCN(C)CC3)c(I)c2)cc1Oc1ccc(-c2[nH]nc3ncnc(N)c23)cc1 | 4.76% (active)
23 | COc1ccc(Cn2cc3c(c2-c2ccccc2)CCCc2cnoc2-3)cc1 | 21.1%
24 | N#Cc1c(NC(=O)c2ccc(F)c(Cl)c2)sc2c1CCC(=O)C2 | 0.0131% (active)
25 | c1ccc(-c2c(-c3ccccc3)[n+](Cc3ccc4ccccc4c3)c(-c3ccccc3)n2Cc2ccc3ccccc3c2)cc1 | -41.1% (active)
26 | CCOC(=O)C1=C(C)N=C2Sc3ccccc3N2C1c1ccccc1 (stereo not drawn) | 83.8%
27 | CCn1c2ccc(/C=N/NS(=O)(=O)CCN(C)C)cc2c2cc(/C=N/NS(=O)(=O)CCN(C)C)ccc21 | 83.8%
28 | Cn1cc2c(c1)-c1c(sc3nc(-c4ccc(NC(=O)Nc5cc(C(C)(C)C)on5)cc4)cn13)CC2 | 9.8% (active)
29 | CCOC(=O)c1c(NC(=O)c2ccc(C(C)(C)C)cc2)sc2cc(OCCN3CCCCC3)ccc12 | 16.5%
30 | COc1ccccc1/C=C/C=N/NC1=NC2C(S1)N(C)C(=O)N2c1ccccc1 (stereo not drawn) | 16.7%
31 | CC1(C)CC[C@]2(C(=O)O)CC[C@]3(C)C(=CCC4[C@@]5(C)C[C@@H](O)[C@@H]6OC(c7cccc([N+](=O)[O-])c7)OC[C@@]6(C)C5CC[C@]43C)C2C1 (stereo partly drawn) | 72.7%
32 | CN(C)c1ncc(/C=C2\SC(=S)N(Cc3ccccc3Cl)C2=O)s1 | 87.8%
33 | O=C(/C=C1\C=CN(CCCCO)c2ccccc21)n1ccc2ccccc21 | 123%
34 | C#C[C@]1(O)CC[C@H]2[C@@H]3CC=C4c5sc(Nc6nc(C)cc(OC)n6)nc5CC[C@]4(C)[C@H]3CC[C@@]21C | 12.4%
35 | Oc1ccccc1/C=N/Nc1nc(N/N=C/c2ccccc2O)nc(N2CCOCC2)n1 | 16%
36 | IP(CCCSc1n(Cc2ccc3ccccc3c2)c(-c2ccccc2)c(-c2ccccc2)[n+]1Cc1ccc2ccccc2c1)(c1ccccc1)(c1ccccc1)c1ccccc1 | 5.94% (active)
37 | Cn1cc(-c2nnc(N)nc2-c2cn(C)c3ccc(F)cc23)c2cc(F)ccc21 | 85.6%
38 | N/C(=N\OC(=O)CSc1nc2ccccc2s1)c1ccc(Cl)cc1 | 84.8%
